# Pf Dd2 inh – blocks growth of Plasmodium falciparum Dd2 parasites; P. falciparum Dd2 growth, SYBR Green, 72 h; stronger effect = lower value; activity change, % at 10 µM; hit rate 2.3% among 94,000; AID 1159554; in the data active = activity change below about -80%
# C diff HTS – C. difficile growth inhibition | hit rate 0.25% among 86,000 | growth activity, negative = inhibition, % at 16 µg/mL (by protocol) | AID 1259249 | Clostridium difficile clinical isolate growth, OD600, 24 h; stronger effect = lower value;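 active = mean growth activity at or below -80% and every replicate also at or below -80%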;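 also: 0% = DMSO wells and -100% = levofloxacin 16 µg/mL wells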
# Starred values were filed as active, the others as inactive; . = no result given; ! = not active in a repeat. Only some compounds are listed: those with a hit (about 2.3% of all), similar ones and a draw of the others.
SMILES,Pf Dd2 inh,C diff HTS
CO[C@@H]1CN(C)C(=O)c2cc(NC(=O)C3CC3)ccc2OC[C@H](C)N(Cc2cc(F)ccc2F)C[C@H]1C,-71,.
COc1cccc(NC(=O)N(C)C[C@@H]2Oc3cc(C#Cc4ccncc4)ccc3S(=O)(=O)N([C@@H](C)CO)C[C@@H]2C)c1,-79,9
Cc1ccc(S(=O)(=O)Nc2ccc3c(c2)C(=O)N([C@@H](C)CO)C[C@H](C)[C@@H](CN(C)C(=O)Nc2ccc4c(c2)OCO4)OCCCC[C@@H](C)O3)cc1,-85*,0
C[C@H](CO)N1C[C@H](C)[C@H](CN(C)C(=O)Nc2cccc3ccccc23)OCCCC[C@H](C)Oc2ccc(NC(=O)Nc3ccccc3)cc2C1=O,-26,1
COCC#Cc1cnc2c(c1)C(=O)N([C@@H](C)CO)C[C@H](C)[C@@H](CN(C)C(=O)c1ccc3c(c1)OCO3)O2,-1,-2
O=C(C1CC1)N1CC2(C1)[C@H](c1ccccc1)[C@@H](CO)N2S(=O)(=O)c1ccccc1,34,5
C[C@H](CO)N1C[C@H](C)[C@H](CN(C)Cc2ccc(C(=O)Nc3ccccc3N)cc2)Oc2ccc(NS(=O)(=O)c3cn(C)cn3)cc2C1=O,-6,.
C[C@@H]1CCCCO[C@@H](CN(C)C(=O)C2CCCCC2)[C@H](C)CN([C@@H](C)CO)C(=O)c2cc(NC(=O)c3ccccc3)ccc2O1,-20,-2
C[C@@H]1CCCCO[C@@H](CN(C)S(=O)(=O)c2ccc(Cl)cc2)[C@H](C)CN([C@@H](C)CO)C(=O)c2cc(NC(=O)C3CCCCC3)ccc2O1,-73,-1
C[C@H]1CN([C@@H](C)CO)C(=O)c2cc(C#Cc3cccc(F)c3)cnc2O[C@H]1CN(C)C(=O)c1ccccc1F,-82*,9
Cc1ccc(-c2ccc(C3[C@@H]4CN(S(=O)(=O)c5cccc(C)c5)C[C@H]3N4)cc2)cc1 (stereo partly drawn),-43,-95*
C[C@@H]1CN([C@H](C)CO)C(=O)c2cccc(NS(=O)(=O)c3ccc(F)cc3)c2O[C@H]1CN(C)S(=O)(=O)c1ccc(F)cc1,27,-9
C[C@@H]1CN([C@H](C)CO)C(=O)c2cc(NC(=O)NC3CCCCC3)ccc2O[C@@H](C)CCCCO[C@H]1CN(C)Cc1ccc(C(F)(F)F)cc1,-94*,3
C[C@@H]1CN([C@H](C)CO)C(=O)c2cc(NC(=O)NC3CCCCC3)ccc2O[C@@H]1CN(C)Cc1ccc(Cl)c(Cl)c1,33,-3
CC(C)C#Cc1ccc([C@@H]2[C@H](CO)N3C(=O)CN(C(=O)NC4CCCCC4)C[C@@H]23)cc1,-24,-12
COc1ccc(CN2CC3(CN(C(=O)Cc4ccncc4)C3)c3c([nH]c4cc(OC)ccc34)[C@H]2CO)cc1,-56,2
CO[C@@H]1CN(C)C(=O)c2cc(NC(=O)NC(C)C)ccc2OC[C@H](C)N(CC2CC2)C[C@H]1C,55,2
CN(C)C(=O)c1cccc(-c2cccc(-c3nc(C(=O)NC4CCCCC4)cc4c3[C@H](CCO)N([S@@](=O)C(C)(C)C)C4)c2)c1,-84*,.
O=C(c1ccccn1)N1C[C@H]2[C@@H](c3ccccc31)[C@@H](CO)N2C(=O)c1ccccn1,8,5
C[C@@H](NC(=O)[C@@H]1[C@@H](CO)[C@@H]2Cn3c(cccc3=O)[C@@H]2N1CC1CCCC1)c1ccccc1,.,4
C[C@@H]1CN([C@H](C)CO)C(=O)c2cc(C#Cc3ccccc3F)cnc2O[C@H]1CN(C)C(=O)Cc1ccncc1,-84*,2
OC[C@@H]1[C@@H](c2ccc(C#Cc3cccnc3)cc2)[C@@H]2CN(Cc3ccccc3F)CCCCN12,-63,-3
COc1ccc(NC(=O)Nc2ccc3c(c2)C(=O)N([C@H](C)CO)C[C@@H](C)[C@H](CN(C)S(=O)(=O)c2ccc(C)cc2)OCCCC[C@@H](C)O3)cc1,-75,.
C[C@@H]1CN([C@H](C)CO)C(=O)c2cccc(NC(=O)c3cnccn3)c2O[C@@H]1CN(C)S(=O)(=O)c1ccc(F)cc1,-11,1
C[C@H]1CN([C@@H](C)CO)C(=O)c2cc(C#Cc3ccccn3)cnc2O[C@H]1CN(C)CC1CCCC1,3,.
SMILES,Pf Dd2 inh,C diff HTS
C[C@@H]1CCCCO[C@@H](CN(C)C(=O)Nc2ccccc2)[C@@H](C)CN([C@H](C)CO)C(=O)c2cc(NS(=O)(=O)c3ccc(F)cc3)ccc2O1,11,2
COc1ccc2c3c([nH]c2c1)[C@@H](CO)N(C(=O)Nc1ccc(F)cc1)CC31CN(C(=O)Cc2ccccc2)C1,-10,2
COc1ccc(NC(=O)Nc2ccc3c(c2)C(=O)N([C@@H](C)CO)C[C@@H](C)[C@@H](CN(C)S(=O)(=O)c2ccc(OC)cc2)OCCCC[C@@H](C)O3)cc1,-73,-6
COCC(=O)N1CCC2(CC1)CN(Cc1ccccc1Cl)[C@H](CO)c1[nH]c3cc(OC)ccc3c12,-83*,-3
Cc1cc(C(=O)Nc2cccc3c2O[C@H](CN(C)C(=O)Nc2ccc(F)cc2)[C@H](C)CN([C@H](C)CO)C3=O)n(C)n1,-39,-1
C[C@@H]1CCCCO[C@H](CN(C)Cc2ccncc2)[C@H](C)CN([C@@H](C)CO)C(=O)c2cc(NC(=O)c3ccncc3)ccc2O1,0,-6
C[C@@H]1CN([C@@H](C)CO)C(=O)c2cc(NC(=O)c3ccncc3)ccc2O[C@@H](C)CCCCO[C@H]1CN(C)Cc1ccc(C(F)(F)F)cc1,-81*,9
C[C@H]1CN([C@@H](C)CO)C(=O)c2cccc(NS(=O)(=O)c3ccc(F)cc3)c2O[C@H]1CN(C)Cc1ccc(Cl)c(Cl)c1,-82*,7
CCCC(=O)N1CC2(CN(C(=O)Nc3cccc(F)c3)C2)c2c(n(C)c3cc(OC)ccc23)[C@@H]1CO,-23,17
COc1cccc(NC(=O)N(C)C[C@H]2Oc3cc(C#Cc4ccncc4)ccc3S(=O)(=O)N([C@@H](C)CO)C[C@H]2C)c1,-31,-3
C[C@H]1CN([C@@H](C)CO)C(=O)c2cc(NC(=O)CCCCCC(=O)Nc3ccccc3N)ccc2O[C@@H]1CN(C)C(=O)Nc1ccc(C(F)(F)F)cc1,0,8
CCC(=O)Nc1ccc2c(c1)OC[C@H](C)N(CC1CCCCC1)C[C@H](C)[C@@H](OC)CN(C)C2=O,-2,2
C[C@@H]1CN([C@H](C)CO)C(=O)c2cc(NC(=O)Nc3ccccc3)ccc2O[C@@H](C)CCCCO[C@H]1CN(C)Cc1ccc(Cl)c(Cl)c1,-86*,19
COc1ccc(NC(=O)N2CC3(C2)CN(C(=O)C2CCC2)[C@H](CO)c2c3c3ccc(OC)cc3n2C)cc1,-88*,-2
COc1ccc2c3c(n(C)c2c1)[C@H](CO)N(C(=O)C1CCCC1)CC31CN(C(=O)CC2CC2)C1,-85*,3
Fc1ccccc1-c1ccc(C2[C@@H]3CN(Cc4ccccn4)C[C@H]2N3)cc1 (stereo partly drawn),-4,-13
O=C(C[C@H]1C=C[C@H](NC(=O)C2CCC2)[C@@H](CO)O1)NCc1ccccc1Cl,3,-1
O=C(C[C@H]1CC[C@H]2[C@@H](COC[C@H](O)CN2C(=O)Nc2ccc(Cl)c(Cl)c2)O1)NC1CCC1,.,-92*
C[C@@H]1CN([C@@H](C)CO)C(=O)c2c(c3ccccc3n2C)-c2ccccc2CO[C@H]1CN(C)S(=O)(=O)c1ccc(Cl)cc1,-75,.
COc1cccc(C#Cc2cnc3c(c2)C(=O)N([C@H](C)CO)C[C@H](C)[C@H](CN(C)C(=O)C2CCCCC2)O3)c1,-86*,0
COc1ccc(S(=O)(=O)N(C)C[C@H]2OCCCC[C@@H](C)Oc3ccc(N(C)C)cc3C(=O)N([C@H](C)CO)C[C@@H]2C)cc1,-83*!,-2
C[C@@H]1CN([C@@H](C)CO)C(=O)c2c(c3ccccc3n2C)-c2ccccc2CO[C@H]1CN(C)S(=O)(=O)c1ccc([N+](=O)[O-])cc1,-76,-28
C[C@@H]1CN([C@H](C)CO)S(=O)(=O)c2ccc(-c3ccncc3)cc2O[C@@H]1CN(C)Cc1ccc(Oc2ccccc2)cc1,-87*,-1

# Screening results (PubChem)
